Drawing on PubChem BioAssay (NCI), this text covers growth for eight compounds.

Among the test systems are HCT-15 colon; HT29 colon; SNB-75 CNS; SNB-19 CNS; U251 CNS; PC-3 prostate; SK-MEL-5 melanoma; UACC-62 melanoma; LOX IMVI melanoma; SK-MEL-28 melanoma; SK-MEL-2 melanoma; EKVX NSCLC; SN12C renal; UO-31 renal; TK-10 renal; ACHN renal; CAKI-1 renal; CCRF-CEM leukemia; MOLT-4 leukemia.
Assay in all cases: NCI-60 one-dose screen, 48 h (100 = growth as untreated, 0 = no growth, -100 = all killed)
Holding throughout (conditions): 10 µM unless noted

The structures appear in SMILES notation. About 83,000 compounds went through this panel and 20% of them were active in at least one assay; those are over-represented in the sample as a whole.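 Plates (96-well) were seeded with cells, treated with compound at one concentration, and incubated for 48 hours before percent growth was determined.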 Values without a mark were called inactive. Activity calls are given as the source filed them. Rule for the calls: active = growth percent below 10; inactive = the rest.

`O=C(O)/C=C\C(=O)N1C/C(=C\c2ccccc2Cl)C(=O)/C(=C/c2ccccc2Cl)C1`: the growth was -48.8% (active) in the assay with HCT-15 colon; -78.1% (active) in the assay on HT29 colon; -10.3% (active) in the assay with SNB-75 CNS; -52.7% (active) in the assay on SNB-19 CNS; -75.2% (active) in the assay with U251 CNS; 16.7% with PC-3 prostate. For the same compound, the growth is -54.1% (active) in the assay with SK-MEL-5 melanoma; -60.3% (active) in the assay on UACC-62 melanoma; -69.3% (active) in the assay with LOX IMVI melanoma; -39.6% (active) in the assay on SK-MEL-28 melanoma; 37% with SK-MEL-2 melanoma; 40.1% with EKVX NSCLC. Besides, the growth in the assay with SN12C renal is -30.7% (active); in the assay with UO-31 renal, -64.9% (active); in the assay with TK-10 renal, 0.472% (active); in the assay with ACHN renal, 20.3%; with CAKI-1 renal, 0.997% (active); in the assay with CCRF-CEM leukemia it was 3.66% (active). The growth with MOLT-4 leukemia is 4.86% (active).

As for `CC[C@H](CC[C@@H](C)[C@H]1CC[C@H]2[C@@H]3CC=C4C[C@@H](OCCc5nn[nH]n5)CC[C@]4(C)[C@H]3CC[C@]12C)C(C)C`, the growth with HCT-15 colon was 102%; in the assay on HT29 colon, 94.8%; with SNB-75 CNS, 107%; in the assay on SNB-19 CNS, 110%; with U251 CNS, 105%; in the assay with PC-3 prostate, 112%. Also, the growth with SK-MEL-5 melanoma was 111%; with UACC-62 melanoma, 118%; in the assay with LOX IMVI melanoma it was 99.9%; in the assay with SK-MEL-28 melanoma, 110%; with SK-MEL-2 melanoma, 111%; in the assay with EKVX NSCLC it was 102%. The growth was 108% with SN12C renal; 99.5% in the assay on UO-31 renal; 101% in the assay on TK-10 renal; 105% in the assay on ACHN renal; 105% in the assay on CAKI-1 renal; 103% in the assay with CCRF-CEM leukemia. In addition, in the assay on MOLT-4 leukemia, the growth is 100%.

In the case of `COc1cc(C(=O)c2cnc(-c3ccc4cc[nH]c4c3)[nH]2)cc(OC)c1OC`, the growth in the assay with HCT-15 colon is 6.36% (active); with HT29 colon, -21.6% (active); in the assay with SNB-75 CNS, 9.22% (active); in the assay with SNB-19 CNS, 23.1%; in the assay on U251 CNS, 10%; in the assay on PC-3 prostate, 18%. In addition, the growth in the assay on SK-MEL-5 melanoma is -63% (active); in the assay on UACC-62 melanoma, 29.4%; with LOX IMVI melanoma, 8.42% (active); in the assay with SK-MEL-28 melanoma it was 55.9%; with SK-MEL-2 melanoma it was 35.8%; in the assay on EKVX NSCLC, 28.2%. Also, the growth in the assay with SN12C renal was 20.5%; with UO-31 renal, 11.4%; in the assay on TK-10 renal, 33.3%; in the assay on ACHN renal, 15.5%; in the assay on CAKI-1 renal it was 8.22% (active); in the assay with CCRF-CEM leukemia, 5.89% (active). Moreover, the growth in the assay with MOLT-4 leukemia was 7.06% (active).

In the case of `CC(=O)N1c2ccccc2NC2=C(C(=O)N(Cc3ccccc3)C2(C)C)C1c1ccco1` (configuration not stated), the growth with HCT-15 colon is 15.7%; in the assay on HT29 colon, 9.99% (active); in the assay on SNB-75 CNS, 16.8%; in the assay with SNB-19 CNS it was 23.6%; with U251 CNS, 24.6%; in the assay on PC-3 prostate it was 29.7%. In addition, the growth was 7.88% (active) with SK-MEL-5 melanoma; 21.2% with UACC-62 melanoma; 25.6% in the assay with LOX IMVI melanoma; 57.3% in the assay on SK-MEL-28 melanoma; 16.9% in the assay with SK-MEL-2 melanoma; 35.4% with EKVX NSCLC. Also, the growth in the assay on SN12C renal is 35.9%; in the assay on UO-31 renal, 52.5%; in the assay with TK-10 renal, 54.9%; with ACHN renal it was 33.5%; in the assay on CAKI-1 renal, 43%; in the assay with CCRF-CEM leukemia, 24.1%. In addition, the growth in the assay with MOLT-4 leukemia was 28.6%.

For `CN(C)C(C(N)=O)c1ccc(Cl)cc1` (configuration not stated), the growth in the assay with HCT-15 colon is 108%; in the assay on HT29 colon, 104%; with SNB-75 CNS it was 93.6%; with SNB-19 CNS, 99.9%; in the assay with U251 CNS it was 93.4%; in the assay with PC-3 prostate it was 95.1%. For the same compound, the growth in the assay with SK-MEL-5 melanoma was 101%; in the assay with UACC-62 melanoma, 90.8%; with LOX IMVI melanoma it was 95.7%; in the assay on SK-MEL-28 melanoma, 101%; in the assay on SK-MEL-2 melanoma, 102%; in the assay on EKVX NSCLC, 97.8%. Further, the growth with SN12C renal was 103%; in the assay with UO-31 renal it was 94.2%; with TK-10 renal, 92.2%; with ACHN renal, 95.2%; with CAKI-1 renal, 93.4%; in the assay with CCRF-CEM leukemia, 115%. In addition, the growth in the assay with MOLT-4 leukemia is 95.5%.

As for `CCOc1ccc(/C=N/Nc2cc(C)nc3ccc(Cl)cc23)cc1`, the growth in the assay with HCT-15 colon was -0.545% (active); in the assay on HT29 colon, 26.9%; in the assay with SNB-75 CNS, 101%; with SNB-19 CNS, 76.1%; with U251 CNS it was 8.99% (active); in the assay on PC-3 prostate it was 71.2%. Also, the growth in the assay on SK-MEL-5 melanoma is 66.2%; with UACC-62 melanoma, 68.2%; with LOX IMVI melanoma, -85.6% (active); in the assay with SK-MEL-28 melanoma, 28.2%; in the assay with SK-MEL-2 melanoma, 91%; in the assay with EKVX NSCLC it was 81.7%. Further, the growth was -26% (active) in the assay on SN12C renal; 47.6% in the assay with UO-31 renal; 121% in the assay on TK-10 renal; 51.2% with ACHN renal; 78.2% with CAKI-1 renal; 0.25% (active) with CCRF-CEM leukemia. In addition, the growth in the assay with MOLT-4 leukemia is -30.5% (active).

Regarding `CCOc1cc(CNc2ccc(N3CCOCC3)c(C(=O)O)c2)ccc1OC`, the growth is 96.4% in the assay on HCT-15 colon; 98.1% in the assay on HT29 colon; 108% in the assay on SNB-75 CNS; 94.6% with SNB-19 CNS; 103% in the assay with U251 CNS; 98.9% in the assay on PC-3 prostate. Also, the growth is 99.8% in the assay with SK-MEL-5 melanoma; 90.3% in the assay with UACC-62 melanoma; 99.5% in the assay with LOX IMVI melanoma; 100% with SK-MEL-28 melanoma; 98.7% with SK-MEL-2 melanoma; 96.9% with EKVX NSCLC. Further, the growth in the assay with SN12C renal is 94.2%; in the assay on UO-31 renal it was 98.1%; in the assay with TK-10 renal, 94.7%; with ACHN renal, 108%; in the assay with CAKI-1 renal it was 102%; with CCRF-CEM leukemia, 106%. Besides, the growth in the assay with MOLT-4 leukemia is 104%.

For the compound `CCCCCCOc1ccc(/C=N/Nc2cc(C)nc3ccc(Br)cc23)cc1`, the growth in the assay on HCT-15 colon is -83.5% (active); in the assay on HT29 colon it was -65.5% (active); with SNB-75 CNS, -94.5% (active); in the assay on SNB-19 CNS, -73.7% (active); in the assay on U251 CNS it was -64.8% (active); in the assay with PC-3 prostate it was -73% (active). Further, the growth with SK-MEL-5 melanoma was 47.3%; in the assay with UACC-62 melanoma, 25.8%; with LOX IMVI melanoma, -94.1% (active); in the assay with SK-MEL-28 melanoma it was -81.9% (active); in the assay with SK-MEL-2 melanoma it was -14% (active); in the assay with EKVX NSCLC, -21.2% (active). The growth is -88.9% (active) in the assay on SN12C renal; -97.5% (active) with UO-31 renal; -85.7% (active) with TK-10 renal; -98.3% (active) in the assay with ACHN renal; -72.4% (active) with CAKI-1 renal; -23.3% (active) in the assay on CCRF-CEM leukemia. The growth in the assay on MOLT-4 leukemia is -51.4% (active).
